Laboratory results from PubChem BioAssay (EPA / NIEHS).
Results filed as inconclusive are left out. Calls of active or inactive are those of the source. How the source made its calls, unless noted: active means hit-call score of the fitted dose curve at least 0.9, where 1 is the maximum; inactive means score below 0.9.

Columns and labels:
[1] = CCTE_Mundy_HCI_Cortical_Synap_Neur_Matur_NeuriteLength: CCTE's Synaptogenesis and Neurite Maturation Assay in rat cortical cells for Neurite Length, Mundy Lab (AID 2284214)
Method in brief: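 Read-out: high-content imaging of MAP2-labelled neurites, with synaptophysin and Hoechst co-stain, in rat cortical cultures fixed at DIV 12. Activity fitted in positive direction relative to DMSO baseline.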

[2] = CCTE_Mundy_HCI_Cortical_Synap_Neur_Matur_NeuriteSpotCountPerNeuron: CCTE's Synaptogenesis and Neurite Maturation Assay in rat cortical cells for Neurite Spot Count per Neuron Count, Mundy Lab (AID 2284215)
Method in brief: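 Read-out: neurite-associated synaptophysin puncta per neuron, imaged by high-content analysis after MAP2, synaptophysin and Hoechst staining. Rat primary cortical cultures, dosed DIV 7 through DIV 12; DMSO served as baseline.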

[3] = CCTE_Mundy_HCI_Cortical_Synap_Neur_Matur_SynapseCount: CCTE's Synaptogenesis and Neurite Maturation Assay in rat cortical cells for Synapse Count, Mundy Lab (AID 2284218)
Method in brief: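 Read-out: synapse number per neuron, automated high-content imaging of fixed cells immunostained for MAP2 and synaptophysin plus Hoechst nuclei. Rat primary cortical cultures, AraC at DIV 5, chemical dosing DIV 7–12. Positive-direction fit relative to DMSO.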

[4] = CCTE_Mundy_HCI_hN2_NOG_NeuriteCount: CCTE's Neurite Outgrowth Assay in human hN2 cells for Neurite Count, Mundy Lab (AID 2284219; active means hit-call score of the fitted dose curve at least 0.9, where 1 is the maximum)
Method in brief: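 In this morphology assay, hNP1-derived neurons received test chemical 2 h post-plating and were fixed two days later in warm paraformaldehyde/sucrose containing Hoechst 33342. Neurites, labelled by rabbit anti-βIII-tubulin (1:800) and Alexa Fluor-488 (1:500), were counted automatically.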

[5] = CCTE_Mundy_HCI_hN2_NOG_NeuronCount: CCTE's Neurite Outgrowth Assay in human hN2 cells for Neuron Count, Mundy Lab (AID 2284221; active means hit-call score of the fitted dose curve at least 0.9, where 1 is the maximum)
Method in brief: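 Read-out is the number of betaIII-tubulin-positive neurons imaged by automated high-content analysis, with DMSO as negative control.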

[6] = CCTE_Mundy_HCI_Cortical_Synap_Neur_Matur_NeuriteCount: CCTE's Synaptogenesis and Neurite Maturation Assay in rat cortical cells for Neurite Count, Mundy Lab (AID 2284222);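 further: exposure from day 7 to day 12 in vitro with readout at day 12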
Method in brief: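 In this multiplexed morphology readout, rat primary cortical neurons are fixed at DIV 12 following dosing at DIV 7 and stained for MAP2, synaptophysin and nuclei. High-content image analysis yields neurite count.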

[7] = CCTE_Mundy_HCI_Cortical_Synap_Neur_Matur_CellBodySpotCount: CCTE's Synaptogenesis and Neurite Maturation Assay in rat cortical cells for Cell Body Spot Count, Mundy Lab (AID 2284223)
Method in brief: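 Read-out: cell body-associated synaptophysin puncta per neuron, imaged after MAP2, synaptophysin and Hoechst staining. Rat cortical cells, AraC DIV 5, chemical dosing DIV 7, fixation DIV 12. Activity fitted in positive direction relative to DMSO baseline.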

[8] = CCTE_Mundy_HCI_Cortical_NOG_BPCount: CCTE's Neurite Outgrowth Assay in rat cortical cells for Branch Point Count, Mundy Lab (AID 2284237)
Method in brief: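 Measured 50.33 h after dosing, this morphology endpoint uses rat primary cortical cultures labelled for betaIII-tubulin. Branch points are quantified by high-content imaging, with DMSO as negative control and baseline.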

[9] = CCTE_Mundy_HCI_hNP1_Casp3_7: CCTE's Caspase-Glo 3/7 Assay in human neuroprogenitor cells for Apoptosis, Mundy Lab (AID 2284240)
Method in brief: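 Neuroepithelial-lineage stem cells from WA09 embryonic cells were treated with chemicals after 40–44 h of culture. Twenty-four hours later, caspase-3/7 activation was detected luminescently after a 30 min room-temperature reagent step, with DMSO as baseline.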

[10] = CCTE_Mundy_HCI_hNP1_CellTiter: CCTE's Cell Titer-Glo 2 Assay in human neuroprogenitor cells for Viability, Mundy Lab (AID 2284241; active means hit-call score of the fitted dose curve at least 0.9, where 1 is the maximum)
Method in brief: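 Measures ATP content in human neural progenitors derived from WA09 embryonic cells. Read-out at 26.5 hours after dosing, with DMSO serving as the negative control and baseline.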

[11] = CCTE_Mundy_HCI_Cortical_Synap_Neur_Matur_NeuronCount: CCTE's Synaptogenesis and Neurite Maturation Assay in rat cortical cells for Neuron Count, Mundy Lab (AID 2284242; active means hit-call score of the fitted dose curve at least 0.9, where 1 is the maximum)
Method in brief: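 Rat cortical cultures; AraC DIV 5; chemical dosing + media change DIV 7 to DIV 12 (288.33 h readout). Fix, Hoechst, anti-MAP2/anti-synaptophysin immunostain; HCI neuron count vs DMSO baseline.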

[12] = IUF_NPC2c_oligodendrocyte_migration_120hr: Leibniz Research Institute for Environmental Medicine (IUF) 120-hour Neural Progenitor Cell Migration Assay for Oligodendrocyte Migration (NPC2c) (AID 2284297);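 further: O4-positive oligodendrocyte migration distance divided by radial glia migration distance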
Method in brief: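 hNPC spheres (GW 16-19 cortex), PDL/laminin, DMEM/F12 3:1 + 1% N2, 37C. Dosing day 0–5, half feed day 3, DMSO ≤0.1%. Fixed 120 h; O4 ICC + Hoechst, HCI. Readout: mean oligodendrocyte distance from sphere edge / radial glia distance.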

[13] = IUF_NPC2a_radial_glia_migration_120hr: Leibniz Research Institute for Environmental Medicine (IUF) 120-hour Neural Progenitor Cell Migration Assay for Radial Glia Migration (NPC2a) (AID 2284298)
Method in brief: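 Hoechst-stained nuclei imaged at 120 h; algorithm maps sphere core by densest nuclei, sets migration edge at density threshold, gives radial glia migration distance (um) per well vs DMSO. hNPC spheres (0.3 mm), PDL/laminin, DMEM/F12 3:1 + 1% N2.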

[14] = IUF_NPC2a_radial_glia_migration_72hr: Leibniz Research Institute for Environmental Medicine (IUF) 72-hour Neural Progenitor Cell Migration Assay for Radial Glia Migration (NPC2a) (AID 2284299)
Method in brief: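 Readout: mean of four manual brightfield measurements of radial glia migration distance (um) at 72 h. hNPC spheres (0.3 mm) exposed to 7 compound concentrations plus solvent control on PDL/laminin, 37C, 5% CO2; activity fitted relative to DMSO.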

[15] = IUF_NPC2b_neuronal_migration_120hr: Leibniz Research Institute for Environmental Medicine (IUF) 120-hour Neural Progenitor Cell Migration Assay for Neuron Migration (NPC2b) (AID 2284300)
Method in brief: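 hNPC spheres, PDL/laminin, DMEM:F12 3:1 + 1% N2, 37C/5% CO2; 7 concentrations + solvent control (DMSO ≤0.1%), 5 d exposure, half-feed day 3. Fix 120 h, TUBB3 ICC, HCI: mean neuron migration distance ÷ glia distance.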

[16] = IUF_NPC3_neuronal_differentiation_120hr: Leibniz Research Institute for Environmental Medicine (IUF) 120-hour Neuronal Differentiation Assay (NPC3) (AID 2284301)
Method in brief: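 Neuronal differentiation of primary human neural progenitors measured by high-content imaging: percent TUBB3+ of Hoechst+ nuclei within migrated area at 120 h, seven-point serial dilution plus solvent control, gain or loss relative to DMSO.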

[17] = IUF_NPC4_neurite_length_120hr: Leibniz Research Institute for Environmental Medicine (IUF) 120-hour Neuronal Morphology Assay for Neurite Length (NPC4) (AID 2284302)
Method in brief: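 Neurons from differentiating human fetal neural progenitor spheres are scored for average neurite length after five days of compound exposure. Fitting uses DMSO as negative control.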

[18] = IUF_NPC4_neurite_area_120hr: Leibniz Research Institute for Environmental Medicine (IUF) 120-hour Neuronal Morphology Assay for Neurite Area (NPC4) (AID 2284305; active means hit-call score of the fitted dose curve at least 0.9, where 1 is the maximum)
Method in brief: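 Endpoint at 120 h: automated imaging of TUBB3/Hoechst-stained differentiating human neural progenitor spheres, neurite area per neuron from skeletonization. DMSO solvent control, not above 0.1%, set the baseline; medium was half-replaced on day 3.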

[19] = IUF_NPC2-5_cytotoxicity_72hr: Cytotoxicity Assessment at 72 hours in the Leibniz Research Institute for Environmental Medicine (IUF) Neural Progenitor Cell Migration and Differentiation Assay for Cytotoxicity (NPC2-5) (AID 2284306; active means hit-call score of the fitted dose curve at least 0.9, where 1 is the maximum;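 further: LDH release into supernatant measured by resorufin fluorescence marking membrane damage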)
Method in brief: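 Primary human neural progenitor spheres migrate and differentiate on laminin. Compound is present from the start of differentiation, with DMSO kept at or below 0.1%. At 72 h, supernatant LDH is quantified fluorometrically, with values fitted in the positive direction.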

[20] = IUF_NPC2-5_cell_number_120hr: Cell Number Assessment at 120 hours in the Leibniz Research Institute for Environmental Medicine (IUF) Neural Progenitor Cell Migration and Differentiation Assay (NPC2-5) (AID 2284308);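 further: count of Hoechst-stained nuclei in migration zone around plated human neural progenitor spheres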
Method in brief: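 Hoechst-stained nuclei within the migration area were counted by automated high content imaging after 120 h. Single hNPC spheres differentiated on poly-D-lysine/laminin in DMEM/F12 (3:1) with 1% N2, compound present throughout, DMSO ≤0.1%.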

[21] = IUF_NPC2-5_viability_120hr: Viability Assessment at 120 hours in the Leibniz Research Institute for Environmental Medicine (IUF) Neural Progenitor Cell Migration and Differentiation Assay (NPC2-5) (AID 2284312)
Method in brief: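 Human fetal (GW 16-19) neural progenitor spheres of 0.3 mm were plated on poly-D-lysine/laminin in N2 differentiation medium and exposed from day 0 for 120 h, with half-medium refresh at day 3. Viability was read as alamar blue resazurin-to-resorufin fluorescence against DMSO.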

Measured: outcome

F
inactive: all assays above
